Drawing on PubChem BioAssay (NCI), this text covers growth inhibition for 20 compounds.

This is part of a sample that, as a whole, favours compounds with a hit. Of some 79,000 tested, about 15% had one in any assay. Unmarked numbers belong to inactive results. The source made the active and inactive calls. No stated cut-off is given here; in the data, active means growth inhibition above about 70%; inactive means the rest.

Test [1] is described as follows: NCI Yeast Anticancer Drug Screen. Data for the rad50 strain (AID 155).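 Further: 0% = growth of vehicle-only cultures of the same strain.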 Particulars: S. cerevisiae rad50 strain growth inhibition; at 50.0 µM; stronger effect = higher value. An outline of the steps: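 Yeast carrying a defined DNA repair defect were exposed to test compounds, and growth was compared with vehicle-treated controls to give percent inhibition.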
A short description of test [2]: NCI Yeast Anticancer Drug Screen. Data for the mec2-1 strain (AID 157). Particulars: S. cerevisiae mec2-1 strain, at 50.0 µM, stronger effect = higher value. An outline of the steps:
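Mutant yeast (mec2-1) grown with compound; growth inhibition relative to vehicle control reported.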

Test [3] is described as follows: NCI Yeast Anticancer Drug Screen. Data for the sgs1 mgt1 strain (AID 161).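 Further: 0% = growth of cultures given vehicle only.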 Particulars: S. cerevisiae sgs1 mgt1 strain, at 50.0 µM, stronger effect = higher value. An outline of the steps:
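This yeast growth screen uses a strain with defined DNA-repair lesions; compound-treated growth is compared with vehicle-treated growth.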

Test [4] can be described thus: NCI Yeast Anticancer Drug Screen. Data for the cln2 rad14 strain (AID 165).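 Further: 0% = growth equal to vehicle treated cultures.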 Particulars: S. cerevisiae cln2 rad14 strain, at 50.0 µM, stronger effect = higher value. An outline of the steps: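 Readout is yeast growth inhibition versus vehicle-treated controls, using a strain with cln2 and rad14 alterations exposed to compound.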
Test [5] can be described thus: NCI Yeast Anticancer Drug Screen. Data for the bub3 strain (AID 167). Particulars: S. cerevisiae bub3 mutant strain, at 50.0 µM, stronger effect = higher value. An outline of the steps: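 Compounds were applied to a genetically altered yeast strain carrying a cell-cycle control defect. Growth inhibition was scored against vehicle-treated controls.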
Test [6] in a line: NCI Yeast Anticancer Drug Screen. Data for the mlh1 rad18 strain (AID 175). Particulars: S. cerevisiae mlh1 rad18 strain growth inhibition; at 50.0 µM; stronger effect = higher value. In outline: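 Genetically defined yeast (DNA repair-deficient) exposed to compounds; growth inhibition determined relative to vehicle.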

As to `CN(C)C(=O)Oc1ccc(C2CCCN2C)cn1` (stereo not given), the growth inhibition in test [1] is 3.95%; in test [2], 5.45%; in test [3], 3.75%; in test [4] it was -13.1%; in test [5], -6%; in test [6], -22.7%.

As for `O=C(CCN1CC=C(c2ccccc2)CC1)c1ccc(F)cc1`, the growth inhibition is 76.5% (active) in test [1]; 51.5% in test [2]; 88.6% (active) in test [3]; 67.5% in test [4]; 64.2% in test [5]; 92.3% (active) in test [6].

Regarding `CCOC(OCC)/C(=C\N(C)C)N=C(C#N)C#N`, the growth inhibition is 0.95% in test [1]; -2.4% in test [2]; 5.35% in test [3]; -35.4% in test [4]; 3.25% in test [5]; -2.05% in test [6].

Consider `COC(=O)/C=C/[C@H]1[C@H](C)N1S(=O)(=O)c1ccc(C)cc1` (stereo not given in full), for which the growth inhibition is 8.75% in test [1]; 20.1% in test [2]; 14.8% in test [3]; 4.4% in test [4]; -22.6% in test [5]; -7.25% in test [6].

Take `O=C1C(=C(O)c2ccccc2)C(=O)c2ccccc21`: the growth inhibition in test [1] is -3%; in test [2], 1.65%; in test [3], 1.65%; in test [4] it was -0.25%; in test [5] it was -1.8%; in test [6], 12.3%.

Turning to `CC1OCN2CCCCC12` (stereo not given), the growth inhibition in test [1] was -25.9%; in test [2], -12.7%; in test [3], -33.4%; in test [4], -7.85%; in test [5], -25.1%; in test [6] it was -27.1%.

With `CCCCS(=O)CCC(N)P(=O)(O)O` (stereo not given), the growth inhibition in test [1] is -50.6%; in test [2] it was -54%; in test [3] it was -52.8%; in test [4], -9.9%; in test [5] it was 1%; in test [6], -38.2%.

Regarding `CC(=O)CC(C)=O.CC(=O)CC(C)=O.[Co]`, the growth inhibition in test [1] is -31.9%; in test [2], -41%; in test [3] it was -8%; in test [4], -133%; in test [5] it was -52.3%; in test [6] it was 0.7%.

As for `O=C1C2CC(CN3CCCCC23)C2CCCCN12` (stereo not given), the growth inhibition is -4.55% in test [1]; -24.1% in test [2]; 18.9% in test [3]; 8.35% in test [4]; -4.15% in test [5]; -24.2% in test [6].

For `c1ccc(CN2C3c4ccccc4C2c2ccccc23)cc1`, the growth inhibition was -0.15% in test [1]; -2.2% in test [2]; -4% in test [3]; -12.3% in test [4]; -2.8% in test [5]; 3% in test [6].

With `COP(=O)(OC)O/C(=C(/OP(=O)(OC)OC)c1ccccc1)c1ccccc1`, the growth inhibition in test [1] is 35.5%; in test [2], 14.3%; in test [3] it was 0.1%; in test [4] it was 24.1%; in test [5], -1.35%; in test [6], 25.1%.

For the compound `COc1ccc(C=C(C#N)C#N)cc1OC`, the growth inhibition in test [1] is -2.8%; in test [2], -8.15%; in test [3], -1.95%; in test [4], -24.2%; in test [5], -1.3%; in test [6], -0.25%.

On to `CC(C)(C)N1OC1c1cccc(Cl)c1` (stereo not given), for which the growth inhibition was 29.6% in test [1]; 29.4% in test [2]; 10.8% in test [3]; 11.9% in test [4]; -2.85% in test [5]; 36.5% in test [6].

In the case of `CC1(Cl)C(=O)NC(=O)NC1O` (stereo not given), the growth inhibition is 4.45% in test [1]; 2.5% in test [2]; 12.2% in test [3]; 20.4% in test [4]; 0.1% in test [5]; 19.1% in test [6].

With `O=C1CCN(C2(c3ccccc3)CCCCC2)CC1`, the growth inhibition in test [1] was 3.85%; in test [2], -4.1%; in test [3], 3.55%; in test [4] it was -5.1%; in test [5] it was -8.85%; in test [6], -1.35%.

As for `O=[N+]([O-])c1ccc(SN2C3CCCCC32)c([N+](=O)[O-])c1` (stereo not given), the growth inhibition in test [1] is 3.85%; in test [2], 11.7%; in test [3] it was 6.1%; in test [4] it was 7.85%; in test [5] it was 11.8%; in test [6] it was 22.7%.

Turning to `N#CC[CH2][Sn]([I])([c]1ccccc1)[c]1ccccc1`, the growth inhibition is 98.2% (active) in test [1]; 98.8% (active) in test [2]; 98% (active) in test [3]; 98.5% (active) in test [4]; 98.8% (active) in test [5]; 98.1% (active) in test [6].

For `NC(=O)C1(Br)CCCCC1`, the growth inhibition in test [1] was -11.8%; in test [2] it was -18.9%; in test [3] it was -10.5%; in test [4], -7.25%; in test [5] it was 8.45%; in test [6], -3.55%.

Regarding `CCOP(=S)(Oc1ccccc1[N+](=O)[O-])c1ccccc1` (stereo not given), the growth inhibition was 6.85% in test [1]; 7.4% in test [2]; 12.6% in test [3]; 25.8% in test [4]; 18.9% in test [5]; 10.2% in test [6].

For `CNc1cccc2ccccc12`, the growth inhibition was -3.3% in test [1]; -14.1% in test [2]; -54.5% in test [3]; -36.5% in test [4]; -28.6% in test [5]; -0.35% in test [6].
